The list is not random: actives were taken first. Their share in the collection is about 7.6%.
BRCA1 expr act – BRCA1 expression activation; MCF7-BRCA1-FFLuc reporter, luminescence, 48 h; response scale: scaled: vehicle 0%, 10 µM genistein 100%; 380,000 compounds, 1.1% hits; Potency, µM (titrated, usually from 46.1 µM), inactives show at the top dose activation, actives largely listed as activators; AID 624202; further: potency means the concentration at half of the fitted maximal effect; nearly all actives have a fitted effect of over 80% in size
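48 h compound treatment of MCF7-BRCA1-FFLuc cells (phenol-red free MEM, 37 °C), then 15 min with luciferase substrate and luminescence imaging.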
ELG1 repair inh – blocks ELG1-dependent DNA repair in HEK293T cells. 330,000 compounds, 2.3% hits. Potency, µM (doses to about 46.1 µM), for inactives: at the top dose activity change, negative = inhibition, usual class: inhibitors. HEK293T ELG1-luciferase reporter, luminescence, 16 h; DNA damage induced by 5-fluorouridine. AID 504467; further: potency means the concentration at half of the fitted maximal effect; on the % scale 0 is the no-effect control and ±100 the full control effect; nearly all actives have a fitted effect of over 55% in size
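Reporter activity after DNA damage by 5-fluorouridine is monitored. Compound-treated cells incubate 16 hr at 37 °C, then ONE-Glo is added for 30 min before luminescence reading.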
p53 reactivation – re-activators of mutant p53; AID 504706; 320,000 compounds, 0.063% hits; H1299 p53-A138V BP100-luciferase reporter, luminescence, 24 h; Potency, µM (doses to about 92.2 µM), for the others: at the top dose activity change, positive = activation, hits mostly activators; further: potency means the concentration at half of the fitted maximal effect; % of control where 0% means no effect; nearly all actives have a fitted effect of over 45% in size
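H1299 (p53-null), stable ts p53-A138V + BP100-Luc; 1000 cells/well, Opti-MEM/10% FBS; cpd 4 pt, 1:5; 24 h, 37 deg C, 5% CO2; detection reagent 10 min RT; luminescence.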
RORg inh – ROR gamma (mouse) transcription inhibition | P51450 | Drosophila S2 Gal4-RORgamma UAS-luciferase reporter, 20 h | Potency, µM (series often up to 53.6 µM), for inactives: at the top dose activity change, negative = inhibition, usual class: inhibitors | 310,000 compounds, 5.4% hits; further: potency means the concentration at half of the fitted maximal effect; on the % scale 0 is the no-effect control and ±100 the full control effect; nearly all actives have a fitted effect of over 60% in size
Target sequence (P51450 whole entry, looked up, the tested form may be a part): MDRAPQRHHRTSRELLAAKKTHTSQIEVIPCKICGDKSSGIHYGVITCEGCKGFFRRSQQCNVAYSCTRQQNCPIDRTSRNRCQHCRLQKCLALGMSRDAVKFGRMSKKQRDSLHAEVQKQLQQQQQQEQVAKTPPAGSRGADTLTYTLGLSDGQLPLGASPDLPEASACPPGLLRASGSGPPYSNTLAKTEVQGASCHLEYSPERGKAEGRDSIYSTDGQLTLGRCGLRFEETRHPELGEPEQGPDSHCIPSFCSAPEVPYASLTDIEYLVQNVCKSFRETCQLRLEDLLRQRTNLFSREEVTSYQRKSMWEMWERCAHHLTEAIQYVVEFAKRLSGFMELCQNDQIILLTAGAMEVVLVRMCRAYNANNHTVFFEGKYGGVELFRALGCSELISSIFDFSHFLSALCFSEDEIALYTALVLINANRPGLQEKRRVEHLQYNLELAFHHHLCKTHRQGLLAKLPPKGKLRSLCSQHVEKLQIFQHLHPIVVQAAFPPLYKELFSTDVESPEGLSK
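Drosophila Schneider cells stably carrying a metallothionein-driven Gal4 DBD–ROR gamma fusion and a UAS-Photinus luciferase reporter were exposed to compound for 1 hr, then induced with copper sulfate (700 uM final) for 20 hr at ambient temperature before luminescence reading.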
Giardia killer – Giardia lamblia killing. activity change, % at 7.66 µM, hits read low. 340,000 compounds, 0.15% hits. Giardia lamblia trophozoite viability; in the data active means activity change below about -80%; inconclusive means between about -30% and that limit;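 further: parasites exposed to compound for two days anaerobically before the ATP read; on the % scale 0 is the no-effect control and ±100 the full control effect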
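Media and compound were dispensed first, then trophozoites at 100 cells/well; plates sat 48 hrs at 37 deg C without oxygen before ATP luminescence reagent was added and read after 15-30 min at room temperature.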
Gal4-VP16 FLuc – counter-screen for ROR gamma inhibitors: Gal4-VP16 reporter; Drosophila S2 Gal4-VP16 UAS-luciferase, luminescence, 20 h; Potency, µM (titrated, usually from 53.6 µM), for the others: top-dose activity, negative = inhibition, usual class: inhibitors; 310,000 compounds, 3.5% hits; AID 2546;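 further: Gal4-VP16 expression switched on by copper sulfate through the metallothionein promoter; potency means the concentration at half of the fitted maximal effect; on the % scale 0 is the no-effect control and ±100 the full control effect; nearly all actives have a fitted effect of over 50% in size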
Active calls of the source: *; ? = inconclusive; nt = no result shown; [ ] = another dose, or the depositor's remark. Unless noted, the call rests on the fitted dose curve; in most records, active means well fitted curve in the direction sought with a large enough effect; inconclusive means small, poorly fitted or top-dose-only effect, or another doubt; inactive means no such curve, though single readings can be large; an effect the other way counts as inactive or inconclusive.

SMILES	BRCA1 expr act	ELG1 repair inh	p53 reactivation	RORg inh	Giardia killer	Gal4-VP16 FLuc
Oc1ccc2ccccc2c1N=Nc1ccccn1	-105%	?	-3%	0.28µM*	2	?
Cc1ccc(OCCCn2c(=O)sc3ccccc32)cc1	43%	?	-3%	?	-2	-14%
Fc1ccc(NC(=S)Nc2cccc3ccccc23)cc1	-38%	?	nt	?	37	?
COc1ccc(N=C2NC(=O)/C(=C\C=C\c3ccco3)S2)cc1	45%	17%	6%	-17%	-23	?
C=CCn1nc([N+](=O)[O-])nc1Sc1cccc2cccnc12	-67%	?	-29%	8.9µM*	-3	?
COCCn1c(SCC(=O)Nc2cc(C)on2)nc2cc(Cl)ccc2c1=O	-5%	3%	5%	nt	4	nt
Cc1ccc2sc(N3CCN(C(=O)c4ccc([N+](=O)[O-])o4)CC3)nc2c1C	-7%	-13%	5%	nt	-29	nt
CCn1c(NC(=O)C2CCCCC2)nc2ccccc21	5%	5%	18%	0.35µM*	1	0.89µM*
CN1/C(=C/C2CC(=O)NC2=O)C(C)(C)c2ccccc21 (centres undefined)	3%	-3%	0%	0%	-17	23%
CCOC(=O)c1cnc2cc(Cl)c(OC)cc2c1NCC1CCCO1 (centres undefined)	-5%	?	-10%	-29%	7	-2%
Cc1cc(C(F)(F)F)n2[nH]c(=O)c(N=Nc3ccccc3)c2n1	12%	-26%	-1%	5%	-2	-11%
Cc1cc(Cl)c(S(=O)(=O)N2CCN(c3ccc(F)cc3)CC2)cc1OCC(=O)NC1CCCCC1	-79%	8.2µM*	2%	20%	9	0%
CCCN1CCN(c2ncnc3sc(C(=O)Nc4c(C)cc(C)cc4C)c(C)c23)CC1	0%	nt	nt	nt	nt	nt
Cn1c(SCC(=O)Nc2ccccc2)nc2c([nH]c3ccccc32)c1=O	-17%	0%	5%	?	-23	13µM*
O=C(NC(=S)Nc1ccccn1)c1ccc([N+](=O)[O-])cc1	61%	?	?	5µM*	?	11µM*
CCCCCCOC(=O)/C=C/c1c(C)[nH]c(=O)[nH]c1=O	-8%	-13%	-4%	31%	5	-19%
O=C(CCCn1c(=S)[nH]c2ccsc2c1=O)NC1CCCCC1	-21%	?	-2%	20µM*	6	?
NC(=O)c1ccccc1NC(=S)NC(=O)CCc1ccccc1	-58%	8%	10%	?	-5	13%
O=c1c2c3c(sc2ncn1/N=C/c1ccccc1)CCCC3	20µM*	?	17%	?	-13	?
Cn1c(N)c(C(=O)CSc2nnc(C3CC3)n2Cc2ccccc2)c(=O)n(C)c1=O	-2%	0%	-5%	nt	-4	nt
O=C(O)c1ccc(NC2=C(N3CCOCC3)C(=O)c3ccccc3C2=O)cc1	-4%	1%	3%	14%	14	1%
CCC(C)C(=O)OCC1(c2ccc(C)cc2OC(=O)C(C)C)CO1 (centres undefined)	1%	19%	-17%	0%	10	?
Cc1ccc(F)cc1-c1nc(NCC2CC2)nc2ccsc12	-4%	nt	nt	nt	nt	nt
CCOc1ccc(NC(=O)CSc2nc3nc(C)cc(C)n3n2)cc1	-1%	-2%	-4%	?	0	11µM*
COc1cc(C(=O)N/N=C/c2cn(Cc3ccccc3)c3ccccc23)ccc1O	-7%	0%	-13%	13µM*	5	?
CCCC(=O)N(CCN(C(=O)CCC)c1ccccc1)c1ccccc1	-12%	-12%	-6%	-24%	-22	18%
CCOC(=O)c1c(-c2ccc(OC)cc2)csc1NC(=O)CNCc1ccco1	-54%	?	-1%	5µM*	1	5.6µM*
COc1ccc(N2C(=O)[C@@H]3[C@H](C2=O)[C@H]2C=CC=NN2[C@@H]3C(=O)Nc2ccc(Cl)cc2)cc1	-34%	3%	8%	14µM*	-15	?
CC(C)C[C@H](NC(=O)c1nc[nH]c1C(=O)N[C@@H](CCCCNC(=O)OC(C)(C)C)C(=O)OC(C)(C)C)C(=O)OCc1ccccc1	-65%	?	nt	7.1µM*	15	?

Source: PubChem BioAssay
